The record followed here is PubChem BioAssay (Tox21).

The nature of test [1]: Nuclear factor erythroid 2-related factor 2/antioxidant responsive element (Nrf2/ARE) small molecule agonists: qHTS cell viability counter screen in human keratinocytes (AID 1919968; active = well fitted curve in the direction sought with a large enough effect in the repeat runs; an effect the other way counts as inactive or inconclusive; also: nearly all actives have a fitted effect of over 55% in size; also: potency is read from the fitted curve at half-maximal effect). In short, it runs like this: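 KeratinoSens HaCaT cells, 1,500/well, preincubated 5 h, then exposed to compounds in DMSO for 23 h at 37 C/5% CO2. Viability read as CellTiter-Fluor fluorescence after 1 h, in the same wells as the ARE-luciferase read.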
A general note: qHTS replaces the single test concentration by a dilution series.

Test [2] in a line: Nuclear factor erythroid 2-related factor 2/antioxidant responsive element (Nrf2/ARE) small molecule agonists: luciferase reporter gene qHTS assay in human keratinocytes (AID 1919969). Also: nearly all actives have a fitted effect of over 35% in size. Also: potency is read from the fitted curve at half-maximal effect. A general note: In a reporter assay the amount or activity of a reporter protein is the signal.
The target in test [3] is Gonadotropin-releasing hormone receptor (Homo sapiens) (UniProt P30968). Put plainly: Human gonadotropin-releasing hormone receptor (GnRHR) small molecule agonists, calcium flux assay in GnRHR-HEK293 cells (AID 1920063). Also: nearly all actives have a fitted effect of over 35% in size. An outline of the steps: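 HEK293 cells stably expressing human GnRHR were dye-loaded for 1 h at 37 C. Compound was added in agonist mode and fluorescence (Ex/Em 480/540) recorded kinetically for 3 min. Fifteen concentrations, triplicates.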
Gonadotropin-releasing hormone receptor (Homo sapiens), sequence (P30968 whole entry, looked up): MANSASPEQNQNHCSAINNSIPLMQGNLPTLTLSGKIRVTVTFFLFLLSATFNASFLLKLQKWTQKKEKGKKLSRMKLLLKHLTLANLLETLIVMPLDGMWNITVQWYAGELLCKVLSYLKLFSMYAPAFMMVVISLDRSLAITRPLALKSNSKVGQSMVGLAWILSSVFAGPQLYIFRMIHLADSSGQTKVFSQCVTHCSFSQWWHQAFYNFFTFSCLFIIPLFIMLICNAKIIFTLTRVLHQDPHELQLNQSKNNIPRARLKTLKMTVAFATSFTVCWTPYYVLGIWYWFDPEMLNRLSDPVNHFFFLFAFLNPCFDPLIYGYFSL
For orientation: Calcium assays in cells follow changes in intracellular calcium, usually with a dye or a luminescent sensor.

The target of test [4] is KiSS-1 receptor (Homo sapiens) (UniProt Q969F8). The test can be described thus: Human kisspeptin (KISS1R) small molecule agonists, calcium flux assay in KISS1R-HEK293 cells (AID 1920064; active = well fitted curve in the direction sought with a large enough effect in the repeat runs; an effect the other way counts as inactive or inconclusive). An outline of the steps: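 HEK293 cells stably expressing human KISS1R were loaded with calcium dye for 1 h at 37 C, then given compound; fluorescence (Ex/Em 480/540) was read kinetically for 3 min. Fifteen concentrations, triplicate.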
KiSS-1 receptor (Homo sapiens), sequence (Q969F8 whole entry, looked up): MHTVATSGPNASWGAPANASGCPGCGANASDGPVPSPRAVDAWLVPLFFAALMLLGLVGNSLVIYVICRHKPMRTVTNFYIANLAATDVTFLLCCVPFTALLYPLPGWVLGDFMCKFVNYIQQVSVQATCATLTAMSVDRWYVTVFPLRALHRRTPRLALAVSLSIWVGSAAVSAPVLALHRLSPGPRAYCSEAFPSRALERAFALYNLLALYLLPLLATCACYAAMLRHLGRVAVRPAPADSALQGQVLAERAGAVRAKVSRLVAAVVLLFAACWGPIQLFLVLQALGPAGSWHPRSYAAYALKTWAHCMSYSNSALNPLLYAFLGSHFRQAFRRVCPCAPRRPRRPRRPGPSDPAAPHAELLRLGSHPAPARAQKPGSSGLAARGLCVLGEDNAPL

Test [5] in a line: G protein-coupled receptor (GPCR) small molecule agonists, calcium flux assay: HEK293 wild type cell line counter screen (AID 1920065). An outline of the steps:
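Wild-type HEK293 cells plated 18 h, loaded with calcium dye 1 h at 37 C, then compounds added in agonist mode (ATP as positive control). Kinetic fluorescence Ex/Em 480/540 recorded 3 min at 1 sec intervals; 15 concentrations, triplicate.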

Test [6] in a line: p53 small molecule agonists, cell-based qHTS assay with human liver microsomes (AID 1963577). An outline of the steps: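 p53RE-bla reporter cells were pre-incubated 5 h at 37 C, then treated with compounds plus human liver microsomes (0.5 mg/mL final) and NADPH (0.5 mg/mL final) for 16 h at 37 C. Beta-lactamase activity was read by LiveBLAzer fluorescence after 2 h at room temperature.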

The nature of test [7]: p53 small molecule agonists, cell-based qHTS assay with rat liver microsomes (AID 1963578). In short, it runs like this:
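p53RE-bla cells were exposed to compounds together with rat liver microsomes (0.5 mg/mL final) and NADPH (0.5 mg/mL final) for 16 h at 37 C, then read by LiveBLAzer beta-lactamase fluorescence after 2 h at room temperature.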

Test [8] in a line: p53 small molecule agonists, cell-based qHTS assay with rat liver microsomes: qHTS cell viability counter screen (AID 1963580). Also: nearly all actives have a fitted effect of over 45% in size. Also: potency is read from the fitted curve at half-maximal effect. An outline of the steps: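 Viability is assessed in parallel with the p53 reporter read: HCT-116 p53RE-bla cells receive compounds plus rat microsomes and NADPH (0.5 mg/mL final apiece), incubate 16 h at 37 C, and then CellTiter-Glo luminescence is recorded.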

Test [9] is described as follows: p53 small molecule agonists, cell-based qHTS assay: qHTS cell viability counter screen (AID 1963581). Also: nearly all actives have a fitted effect of over 45% in size. Also: potency is read from the fitted curve at half-maximal effect. In short, it runs like this: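 p53RE-bla HCT-116 cells, compounds added 5 h after plating and incubated 16 h at 37 C. Cytotoxicity measured in the same wells as intracellular ATP by CellTiter-Glo luminescence after 30 min at room temperature.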
Test [10] can be described thus: p53 small molecule agonists, cell-based qHTS assay (AID 1963582; active = well fitted activation curve with a large enough effect in the signal ratio in the repeat runs, not every such curve was filed as active; the % refers to the signal ratio). An outline of the steps: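 p53RE-bla reporter cells, compounds added in DMSO after 5 h plating, incubated 16 h at 37 C. Beta-lactamase read via 2 h room-temperature LiveBLAzer B/G FRET substrate, fluorescence intensity.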
Test [11] in a line: cAMP Responsive Elements (CRE) small molecule agonists, cell-based qHTS assay (AID 1963590). In short, it runs like this: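 CRE-bla HEK 293T cells, 2,000/well in DMEM with 10% dialyzed FBS and 25 mM HEPES, pre-incubated 18 h at 37 C, then exposed to compound 3 h at 37 C. Beta-lactamase reporter read with LiveBLAzer B/G FRET substrate after 2 h at room temperature.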
Test [12] can be described thus: cAMP Responsive Elements (CRE) small molecule antagonists, cell-based qHTS assay (AID 1963591; active = well fitted inhibition curve with a large enough effect in the signal ratio in the repeat runs, not every such curve was filed as active; the % refers to the signal ratio; also: potency is read from the fitted curve at half-maximal effect). An outline of the steps: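 CRE-bla HEK293T cells plated 18 h, then given compound plus NKH477 at 0.25 uM final for 3 h at 37C. Beta-lactamase reporter read with LiveBLAzer B/G FRET substrate after 2 h at room temperature.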
Test [13] concerns the target Beta-2 adrenergic receptor (Homo sapiens) (UniProt P07550). The test can be described thus: Adrenergic beta2 receptor (ADRB2) small molecule antagonists, cell-based qHTS assay (AID 1963592). Also: nearly all actives have a fitted effect of over 50% in size. Also: potency is read from the fitted curve at half-maximal effect. As to activity change, negative = inhibition: series mostly up to about 92 µM. An outline of the steps: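 Cells (CHO, stable ADRB2 overexpression) incubated 18-20hr at 37C; compounds added from DMSO; agonist mix (1nM isoproterenol, 100uM IBMX, 25uM Ro-20-1724) added; 0.5hr RT; d2-cAMP and anti-cAMP-cryptate added; 1hr RT; 665/615 nm read.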

For test [14] the target is unchanged. Put plainly: Adrenergic beta2 receptor (ADRB2) small molecule agonists, cell-based qHTS assay (AID 1963593).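 Also: CHO cells stably overexpressing human ADRB2.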 An outline of the steps: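 CHO cells stably over-expressing ADRB2 were plated overnight at 37C, then dosed with compounds plus a stimulation mix containing 100uM IBMX and 25uM Ro-20-1724 for 0.5hr at room temperature. cAMP was measured by HTRF competition, 1hr.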

For test [15], the target named is D(2) dopamine receptor (Homo sapiens) (UniProt P14416). The test can be described thus: Dopamine D2 receptor (DRD2) small molecule agonists, cell-based qHTS assay (AID 1963594). Also: nearly all actives have a fitted effect of over 35% in size. An outline of the steps:
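HEK293 cells stably expressing human DRD2, pre-treated with PDE inhibitor Ro20-1724 (0.1 mM final) and compound 10 min at room temperature, then stimulated with NKH477 (200nM […]) for 30 min. cAMP read by HTRF (665/620 nm).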

For test [16] the target is unchanged. The test can be described thus: Dopamine D2 receptor (DRD2) small molecule antagonists, cell-based qHTS assay (AID 1963595; active = well fitted inhibition curve with a large enough effect in the signal ratio in the repeat runs, with a control signal flat; the % refers to the signal ratio). An outline of the steps:
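HTRF cAMP read-out at 665 and 620 nm emission (340 nm excitation). Antagonist mode: compounds were tested against 12 nM quinpirole in DRD2-HEK293 cells, with 200 nM NKH477 raising cAMP and 0.1 mM Ro20-1724 blocking its breakdown.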

Test [17] addresses 5-hydroxytryptamine receptor 2A (Homo sapiens) (UniProt P28223). The test can be described thus: 5-hydroxytryptamine receptor 2A (HTR2A) small molecule antagonists, cell-based qHTS assay (AID 1963586). Also: nearly all actives have a fitted effect of over 45% in size. In short, it runs like this:
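Antagonist-mode intracellular calcium assay: DOI (4 nM) added after 5 min compound pre-incubation at room temperature to dye-loaded HTR2A-CHO cells. Fluorescence followed for 3 min, sampled every second.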

Test [18] shares this target. The test can be described thus: 5-hydroxytryptamine receptor 2A (HTR2A) small molecule agonists, cell-based qHTS assay (AID 1963587). Also: nearly all actives have a fitted effect of over 30% in size. Also: potency is read from the fitted curve at half-maximal effect. In short, it runs like this: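 CHO cells stably expressing human HTR2A, plated 18 h, loaded with calcium dye 1 h at 37 C. Agonist mode: compounds added and intracellular calcium fluorescence recorded kinetically for 2 min at 1 sec intervals.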

Test [19] concerns the target Muscarinic acetylcholine receptor M1 (Homo sapiens) (UniProt P11229). Put plainly: Cholinergic receptor muscarinic 1 (CHRM1) small molecule agonists, cell-based qHTS assay (AID 1963589). Also: nearly all actives have a fitted effect of over 35% in size. In short, it runs like this:
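CHO cells stably expressing human CHRM1 were loaded with calcium dye for 1 h at 37 C, then compound was added in agonist mode. Intracellular calcium fluorescence was followed kinetically at 1 s intervals. Fifteen concentrations were tested in three independent runs.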

Test [20] shares this target. The test can be described thus: Cholinergic receptor muscarinic 1 (CHRM1) small molecule antagonists, cell-based qHTS assay (AID 1963588). Also: nearly all actives have a fitted effect of over 40% in size. An outline of the steps:
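CHRM1-CHO calcium-flux assay, antagonist mode. Cells were seeded 18 h, dye-loaded 1 h at 37 C and given compound for 5 min at RT, then acetylcholine was added at 50nM. FDSS fluorescence was read 3 min; 15 concentrations, three runs.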

Values without a mark were called inactive. Results filed as inconclusive are left out. The source made the active and inactive calls. Unless noted, calls follow the shape of the full dose curve.
% is scaled to controls: 0 for no effect and ±100 for the full control effect.

Beta-2 adrenergic receptor (Homo sapiens), sequence (P07550 whole entry, looked up): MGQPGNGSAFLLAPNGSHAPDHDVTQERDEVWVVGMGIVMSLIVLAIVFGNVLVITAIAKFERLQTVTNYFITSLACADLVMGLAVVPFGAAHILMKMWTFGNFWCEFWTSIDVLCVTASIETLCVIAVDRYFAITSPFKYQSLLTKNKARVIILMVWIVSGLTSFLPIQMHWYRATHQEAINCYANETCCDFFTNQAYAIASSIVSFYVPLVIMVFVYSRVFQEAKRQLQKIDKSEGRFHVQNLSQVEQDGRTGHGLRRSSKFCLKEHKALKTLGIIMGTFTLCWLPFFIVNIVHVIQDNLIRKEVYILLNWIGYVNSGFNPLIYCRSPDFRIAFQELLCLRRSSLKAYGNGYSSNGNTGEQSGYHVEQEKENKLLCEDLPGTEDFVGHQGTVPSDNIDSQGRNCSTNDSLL
Muscarinic acetylcholine receptor M1 (Homo sapiens), sequence (P11229 whole entry, looked up): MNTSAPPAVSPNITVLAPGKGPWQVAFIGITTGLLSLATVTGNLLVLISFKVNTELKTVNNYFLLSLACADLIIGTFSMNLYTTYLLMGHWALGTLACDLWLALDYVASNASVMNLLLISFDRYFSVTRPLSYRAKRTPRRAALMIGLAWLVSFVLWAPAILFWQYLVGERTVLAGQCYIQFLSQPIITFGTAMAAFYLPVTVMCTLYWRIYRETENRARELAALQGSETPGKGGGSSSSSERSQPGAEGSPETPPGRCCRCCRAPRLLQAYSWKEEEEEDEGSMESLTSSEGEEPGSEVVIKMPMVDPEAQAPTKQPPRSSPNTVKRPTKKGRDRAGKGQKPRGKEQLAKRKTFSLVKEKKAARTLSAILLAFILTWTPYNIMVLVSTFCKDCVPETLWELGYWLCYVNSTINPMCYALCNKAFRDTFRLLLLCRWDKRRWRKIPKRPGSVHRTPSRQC
D(2) dopamine receptor (Homo sapiens), sequence (P14416 whole entry, looked up): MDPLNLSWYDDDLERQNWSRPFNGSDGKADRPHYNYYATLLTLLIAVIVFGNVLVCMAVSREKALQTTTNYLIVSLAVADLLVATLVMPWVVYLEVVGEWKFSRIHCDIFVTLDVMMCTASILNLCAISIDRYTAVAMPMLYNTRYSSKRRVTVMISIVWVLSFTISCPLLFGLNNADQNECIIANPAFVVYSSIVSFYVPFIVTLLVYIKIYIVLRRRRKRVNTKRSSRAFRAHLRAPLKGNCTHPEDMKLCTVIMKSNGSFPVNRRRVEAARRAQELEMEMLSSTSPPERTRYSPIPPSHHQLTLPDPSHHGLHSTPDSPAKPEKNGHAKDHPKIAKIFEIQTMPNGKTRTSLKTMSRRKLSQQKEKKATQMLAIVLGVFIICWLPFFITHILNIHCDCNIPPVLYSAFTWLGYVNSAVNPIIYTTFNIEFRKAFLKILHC
5-hydroxytryptamine receptor 2A (Homo sapiens), sequence (P28223 whole entry, looked up): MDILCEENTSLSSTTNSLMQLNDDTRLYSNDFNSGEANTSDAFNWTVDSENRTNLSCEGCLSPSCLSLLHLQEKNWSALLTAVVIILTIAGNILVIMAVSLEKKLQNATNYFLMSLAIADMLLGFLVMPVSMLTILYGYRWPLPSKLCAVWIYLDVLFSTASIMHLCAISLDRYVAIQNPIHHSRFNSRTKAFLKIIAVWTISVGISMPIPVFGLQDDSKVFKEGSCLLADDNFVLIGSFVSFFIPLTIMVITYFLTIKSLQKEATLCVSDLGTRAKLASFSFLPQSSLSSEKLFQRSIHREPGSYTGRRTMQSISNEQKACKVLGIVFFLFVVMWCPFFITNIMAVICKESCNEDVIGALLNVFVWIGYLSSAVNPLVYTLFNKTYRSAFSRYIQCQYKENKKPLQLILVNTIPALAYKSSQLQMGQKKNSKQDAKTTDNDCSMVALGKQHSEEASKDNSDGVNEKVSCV

Regarding `C[C@@H]1CN(c2c(F)c(N)c3c(=O)c(C(=O)O)cn(C4CC4)c3c2F)C[C@H](C)N1`, the figures for the activity change, negative = cytotoxicity in test [1], in test [8] and in [9] were 1.83% [at 19 µM], 3.67% [at 13.5 µM] and 5.52% [at 13.5 µM], respectively. For the same compound, in test [2], the activity, positive = activation is -7.44% [at 19 µM]. Also, the activity change in test [3] is 0.726% [at 11.8 µM, active compounds read high]. Further, the activation was -1.07% [at 15.8 µM] in test [4]; -0.768% [at 11.8 µM] in [5]; -0.339% [at 13.5 µM] in test [6]; 0.693% [at 13.6 µM] in [7]; -0.164% [at 13.5 µM] in test [10]; -1.16% [at 19 µM] in test [11]. Further, in test [15], the activation is -2.73% [at 19 µM]. In addition, the activity change, negative = inhibition in test [12] was -4.06% [at 18.9 µM]; in [13] it was 8.12% [at 19 µM]; in [16] it was 0.614% [at 18.9 µM]. The Potency entry in [14] was “inactive”.

As for `CN(CCOc1ccc(NS(C)(=O)=O)cc1)CCc1ccc(NS(C)(=O)=O)cc1`, the Potency entry in test [1], in [2], in test [3], in [6], in test [7] and in test [8] was “inactive” in each case. Moreover, the Potency entry in test [9], in test [17], in [18], in [19], in test [11] and in test [12] was “inactive” throughout. Also, the Potency entry in test [13], in [15] and in [16] was “inactive” throughout. The result in test [4] and in test [5] was inactive.

Regarding `O=C(OCCN1CCOCC1)c1cccnc1Nc1cccc(C(F)(F)F)c1`, the Potency result in [1], in [2], in test [3], in test [6], in test [7] and in test [8] was “inactive” throughout. The Potency result in [9], in test [10], in [18], in [19], in test [11] and in test [13] was “inactive” in each case. Further, the Potency result in test [14], in test [15] and in test [16] was “inactive” each time. Also, the outcome in test [4] and in test [5] was inactive.

For the compound `C=C1CC[C@H](O)C/C1=C\C=C1/CCC[C@]2(C)[C@@H]([C@H](C)CCCC(C)C)CC[C@@H]12`, the Potency result in test [1], in [3], in test [6], in test [7], in [8] and in test [9] was “inactive” throughout. The Potency result in [12], in test [13], in [14], in test [15] and in test [16] was “inactive” in each case. In addition, the Potency in test [2] is 21.5 µM (active). The result in test [4] and in test [5] was inactive.

As to `CN(C(=O)CCCOc1ccc2[nH]c(=O)ccc2c1)C1CCCCC1`, the Potency in [1] is 10.6 µM (active). The Potency result in test [2], in [3], in test [6], in test [7], in test [8] and in [9] was “inactive” each time. Also, the Potency result in [13], in test [14] and in [15] was “inactive” throughout. Further, the outcome in [4] and in test [5] was inactive.

Regarding `CCN(CC)CCc1nc(-c2ccccc2)no1`, the Potency entry in [1], in [2], in test [3], in [6], in [7] and in test [8] was “inactive” in each case. The Potency result in test [9], in test [10], in test [20], in test [19], in test [11] and in [13] was “inactive” throughout. In addition, the Potency entry in test [15] and in test [16] was “inactive” each time. Further, the result in test [4] and in test [5] was inactive.

`CCCCCCCCCCn1cc[n+](CCCCCCCCCC)c1C`: the Potency in [1] is 21.7 µM (active); in test [8] it was 32.4 µM (active); in test [9], 36.4 µM (active); in [18] it was 55 µM (active); in test [12] it was 21.7 µM (active); in [13], 27.3 µM (active). Also, the Potency entry in [2], in test [3], in test [6], in test [7], in [19] and in test [15] was “inactive” in each case. The result in test [4] and in [5] was inactive.

On to `CN1[C@@H]2CC[C@H]1CC(OC(=O)C(O)c1ccccc1)C2` (some centres not stated), for which the Potency entry in test [1], in [2], in [3], in test [6], in test [7] and in test [8] was “inactive” each time. Also, the Potency entry in test [9], in [10], in [11], in test [12], in test [13] and in [14] was “inactive” each time. The Potency entry in [15] and in test [16] was “inactive” throughout. For the same compound, the result in [4] and in [5] was inactive.
